Compound activity from PubChem BioAssay.
IL-1B inflam inh = inhibitors of inflammasome signaling (IL-1 beta secretion) | 360,000 compounds, 4.7% hits | activity change, % at 57.5 µM | THP-1 LPS/ATP IL-1B secretion, AlphaLISA, 16 h; active compounds read low | AID 743279; in the data active = activity change below about -50%; inconclusive = mostly about -30% to -49%
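THP-1 cells pretreated 1 hr with compounds (up to 57.5 uM final), then stimulated with LPS (250 ng/mL final) plus ATP (1.25 mM final); secreted IL-1B measured by AlphaLISA after 16 hr, decreased signal indicating inhibition.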
HT1080NT lethal = kills 2HG-producing HT-1080-NT fibrosarcoma cells. HT-1080-NT fibrosarcoma viability, CellTiter-Glo ATP luminescence, 48 h. Potency, µM (titrated, usually from 46.1 µM), for the others: top-dose activity, negative = less viability, most hits filed as cytotoxic. 360,000 compounds, 1.6% hits. AID 686970;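 note: NT is the 2HG producing partner of a matched IDH1 knockdown line; potency is the fitted concentration of half-maximal effect; 0% = DMSO-treated cells and -100% = media-only wells without cells; nearly all actives have a fitted effect of over 55% in size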
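Luminescent CellTiter-Glo readout after 48 hours of compound exposure at 37 degrees C defined viability of HT-1080-NT cells. Activity was normalized to DMSO wells and cell-free media wells; concentration-response curves were fitted and assigned curve classes.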
TDP1 cell noCPT = qHTS for Inhibitors of human tyrosyl-DNA phosphodiesterase 1 (TDP1): qHTS in cells in absence of CPT; DT40 Tdp1-/- hTDP1 cells, no CPT, ATP luminescence, 48 h; Potency, µM (doses to about 46.2 µM), for the others: top-dose activity change, negative = growth inhibition, usual class: inhibitors; 420,000 compounds, 15% hits; note: potency is the fitted concentration of half-maximal effect; nearly all actives have a fitted effect of over 55% in size
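Stably hTDP1-transfected Tdp1-null chicken DT40 cells were treated with library compounds minus camptothecin and grown for at least 48 hr at 37 °C, after which cellular ATP was quantified by luminescence.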
12-LOX inh = blocks human arachidonate 12S-lipoxygenase; 580,000 compounds, 1.1% hits; purified 12hLO, xylenol orange hydroperoxide absorbance; AID 1671190; Potency, µM (doses to about 108 µM), for the others: at the top dose activity change, negative = inhibition, actives largely listed as inhibitors; P18054; note: potency is the fitted concentration of half-maximal effect
Target sequence (P18054 whole entry, looked up): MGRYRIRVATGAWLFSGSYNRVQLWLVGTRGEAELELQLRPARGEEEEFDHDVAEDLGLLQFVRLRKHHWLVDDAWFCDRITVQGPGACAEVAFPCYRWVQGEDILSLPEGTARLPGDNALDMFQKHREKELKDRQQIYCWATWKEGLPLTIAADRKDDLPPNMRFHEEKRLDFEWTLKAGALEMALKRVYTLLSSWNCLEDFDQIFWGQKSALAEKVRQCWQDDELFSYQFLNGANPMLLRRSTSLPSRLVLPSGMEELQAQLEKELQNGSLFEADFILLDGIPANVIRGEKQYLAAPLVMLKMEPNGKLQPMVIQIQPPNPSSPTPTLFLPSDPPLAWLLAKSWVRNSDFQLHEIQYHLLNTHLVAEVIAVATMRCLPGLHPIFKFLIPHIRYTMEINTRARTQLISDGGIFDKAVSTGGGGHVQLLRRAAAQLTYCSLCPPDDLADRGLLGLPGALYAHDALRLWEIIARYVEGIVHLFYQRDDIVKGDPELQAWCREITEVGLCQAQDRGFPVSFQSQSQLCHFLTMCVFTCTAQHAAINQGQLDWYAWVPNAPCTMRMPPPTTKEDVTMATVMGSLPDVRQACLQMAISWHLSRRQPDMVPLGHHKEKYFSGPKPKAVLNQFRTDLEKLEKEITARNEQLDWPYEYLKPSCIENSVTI
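Hydroperoxide product was detected by ferrous iron/xylenol orange as the 573 to 405 nm absorbance ratio. Arachidonic acid at 40 uM (final) was turned over for 30 min at room temperature by 150 nM human 12hLO, pH 7.0 Hepes buffer, after 15 min compound preincubation.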
TDP1 cell CPT = growth inhibition of DT40 Tdp1-/-;hTDP1 cells with camptothecin (screen for TDP1 inhibitors). chicken DT40 Tdp1-/-;hTDP1 cells + 20 nM CPT, ATP luminescence, 48 h. Potency, µM (highest dose often 46.2 µM), without a hit: at the highest dose activity change, negative = growth inhibition, most hits filed as inhibitors. 420,000 compounds, 12% hits. AID 686979; note: potency is the fitted concentration of half-maximal effect; nearly all actives have a fitted effect of over 55% in size
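Chicken DT40 Tdp1-/- cells stably complemented with human TDP1 were seeded at 400 cells/well in medium containing 20 nM camptothecin, exposed to pin-transferred compounds, and grown at 37 °C for at least 48 hr. Viability was read as ATP luminescence.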
HT1080 IDH1KD tx = HT-1080 IDH1 knockdown cell toxicity (counter line). HT-1080 IDH1 knockdown viability, ATP luminescence, 48 h. Potency, µM (top dose mostly 46.1 µM), without a hit: top-dose activity, negative = toxicity, most hits filed as cytotoxic. 360,000 compounds, 2% hits. AID 686971;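 note: potency is the fitted concentration of half-maximal effect; 0% = DMSO wells and -100% = cell-free medium wells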
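Viability of IDH1-knockdown HT-1080 fibrosarcoma cells was assessed by CellTiter-Glo after 48 h at 37 °C with titrated compound; concentration-effect curves were classified by fit quality and response size.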
Numbers without * were called inactive; ? = inconclusive; / = not tested or not shown; [ ] = dose if it differs, or a comment. This is one part of a sample in which hits are shown more often than they occur. Unless noted, calls come from the whole dose curve; as a rule, active = well fitted curve in the direction sought with a large enough effect; inconclusive = small, poorly fitted or top-dose-only effect, or another doubt; inactive = no such curve, though single readings can be large; an effect the other way counts as inactive or inconclusive. Unless noted, % is set by controls: 0 for no effect and ±100 for the full control effect.

SMILES | IL-1B inflam inh | HT1080NT lethal | TDP1 cell noCPT | 12-LOX inh | TDP1 cell CPT | HT1080 IDH1KD tx
O=Cc1ccc(Oc2ncnc3ccccc23)cc1 | / | / | / | 11.0%[12.5 µM] | / | /
Nc1c(C(=O)Nc2ccccc2)sc2ncc([N+](=O)[O-])cc12 | -7.4 | ? | ? | -11.7% | -4.5% | ?
FC(F)(F)c1cnc2c(c1)Nc1ccccc1S2 | -16.1 | 5.4% | 20.6µM* | 0.0% | ? | 5.8%
O=S(=O)(NC[C@@H]1CCNC[C@H]1O)c1ccc(OC(F)(F)F)cc1 | / | / | / | 60.8% | / | /
CNC(=O)C1(N2CCC[C@H]2C(=O)NCCN(C)C)CCCCC1 | / | / | / | -10.8%[176 µM] | / | /
C=CCn1cnnc1SCC(=O)c1c[nH]c2ccccc12 | / | / | / | 21.1% | / | /
COc1cc(C(=O)Nc2ccc(NC(=O)c3cccc(Cl)c3)nc2)cc(OC)c1OC | -3.9 | -6.4% | 8.2µM* | -15.5% | 25.9µM* | ?
COCCNC(=O)c1c(N)n(/N=C/c2ccc(F)cc2)c2nc3ccccc3nc12 | -25.8 | 6.8% | ? | 12.5% | ? | 10.2%
O=S(=O)(NCCc1ccc(Cl)cc1)c1ccc(N2CCCCS2(=O)=O)cc1 | / | / | 23.1µM* | ? | 18.4µM* | /
O=C(Nc1ccccc1N1CCOCC1)c1ccc([N+](=O)[O-])s1 | 31.4 | ? | 16.4µM* | 48.4% | 16.4µM* | ?
Cc1ccc(C2=NN(C(=O)c3ccco3)C(O)(C(F)(F)F)C2)cc1 (stereo unspecified) | -66.1* | 1.8% | ? | ? | ? | -11.4%
CCCOc1c(Br)cc(C(=O)OCC(=O)NC(=O)c2cccn2C)cc1OC | -11.4 | -20.1% | ? | 14.2% | ? | -28.9%
COc1ccc(C(=O)NC[C@H]2O[C@@H](CC(=O)N3CCN(c4ccccc4OC)CC3)[C@H](O)[C@@H]2O)cc1 | / | / | / | -52.5% | / | /
O=C1CCCN1CCCN1C(=O)[C@H]2CN(Cc3cccc(Cl)c3F)C[C@H]2C1=O | / | / | / | 46.8% | / | /
COC(=O)CNC(=O)/C=C/c1cc(Br)ccc1OC | -6.9 | 12.5% | -21.2% | 0.0% | -15.7% | 12.1%
O=C(Cn1cnc2ccccc2c1=O)Nc1ccc2oc(C3CC3)nc2c1 | / | / | / | -22.9% | / | /
Cn1c(-c2cccs2)[n+](C)c2ccccc21 | 7.1 | -3.5% | 18.4µM* | 0.0% | ? | ?
Cc1cc(C)n(CCNC(=O)c2cc(COc3ccc4ncccc4c3)on2)n1 | 2.0 | 0.8% | 20.6µM* | -1.6% | 20.6µM* | -8.8%
COc1cccc(C2(c3cccc(OC)c3)CC2C(=O)Nc2ccccc2Cl)c1 (stereo unspecified) | 10.5 | ? | 23.1µM* | -10.4% | ? | 20.6µM*
Cc1ccc(NC(=O)c2ccc3ccccc3n2)cc1S(=O)(=O)N(C)C | 15.6 | 4.2% | 11.6µM* | -9.1% | ? | 15.1%
COc1cc2c(cc1OC)C(C)N(C(=O)c1cc(C)on1)CC2 (stereo unspecified) | 36.1 | ? | 1.03µM* | 2.7% | 0.82µM* | 1.46µM*
O=C1c2ccccc2-c2onc3ccc(Oc4ccccc4)c1c23 | -25.0 | -13.2% | 2.59µM* | -2.5% | 3.26µM* | 4.11µM*
O=C(O)c1ccc(N/N=C/c2ccc(-c3cc(Cl)ccc3Cl)o2)cc1 | ? | ? | ? | -24.0% | 25.9µM* | 16.4µM*
COc1ccccc1-c1ccccc1C1=CC(=O)CC(C)(C)C1=O | 2.6 | 6.8% | -26.6% | -7.1% | -4.7% | 4.1%
CC(=O)c1ccc(-n2cc(-c3ccc(C(C)(C)C)cc3)[n+]3c2SCCC3)cc1 | -24.8 | ? | 0.164µM* | 1.2% | 0.206µM* | ?
COc1ccc(-c2cc(C(=O)NC3CCCC3)c3ccccc3n2)cc1OC | 20.4 | -3.9% | 14.6µM* | -16.3% | ? | -8.9%
COCCCNC(=O)CCc1c(C)nc2c(-c3ccc(F)cc3)c(C)nn2c1C | ? | 0.0% | -3.6% | -2.9% | -26.9% | -0.1%
